# Experimental data from the supplement of paper PMC8728848.
# Only a selection was taken, and the strongest signals are over-represented in it overall.
# Legend:
# Experiment in all cases: glycan array binding signal (z-score within array); higher = stronger binding
# Details in all cases: glycan notation: IUPAC condensed, linker removed
# Gal6S(b1-4)Glc6S = molecular target: Gal6S(b1-4)Glc6S
# Summary of the method: (§1)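 Columns mapping to the same glycan were averaged after glycan names were converted to IUPAC-condensed notation. The data come from 3228 arrays in the Consortium for Functional Glycomics database, limited to those with an available protein sequence. Binding is reported as a within-array Z-score averaged across arrays of one protein sequence and across linkers.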
# [1] = molecular target: GalNAc(b1-4)GlcNAc(b1-2)Man
# Summary of the method: as §1
# GalNAc(b1-4)GlcNAc6S = molecular target: GalNAc(b1-4)GlcNAc6S
# Summary of the method: as §1
# GlcA(b1-6)Gal = molecular target: GlcA(b1-6)Gal
# Summary of the method: as §1
# [2] = molecular target: GlcNAc(b1-2)[GlcNAc(b1-4)]Man(a1-3)[GlcNAc(b1-4)][GlcNAc(b1-2)[GlcNAc(b1-6)]Man(a1-6)]Man(b1-4)GlcNAc(b1-4)[Fuc(a1-6)]GlcNAc
# Summary of the method: as §1
# [3] = molecular target: GlcNAc(b1-3)Gal(b1-4)GlcNAc(b1-2)Man(a1-3)[GlcNAc(b1-3)Gal(b1-4)GlcNAc(b1-2)Man(a1-6)]Man(b1-4)GlcNAc(b1-4)GlcNAc
# Summary of the method: as §1
# GlcNAc(b1-3)Man = molecular target: GlcNAc(b1-3)Man
# Summary of the method: as §1
# [4] = molecular target: GlcNAc(b1-3)[GlcNAc(b1-4)][GlcNAc(b1-6)]GlcNAc
# Summary of the method: as §1
# Man(a1-2)Man(a1-3)Man = molecular target: Man(a1-2)Man(a1-3)Man
# Summary of the method: as §1
# [5] = molecular target: Man(a1-3)[Man(a1-6)]Man(a1-6)[Man(a1-2)Man(a1-3)]Man(b1-4)GlcNAc(b1-4)GlcNAc
# Summary of the method: as §1
# [6] = molecular target: Neu5Ac(a2-3)Gal(b1-3)[Fuc(a1-4)]GlcNAc
# Summary of the method: as §1
# [7] = molecular target: Neu5Ac(a2-3)Gal(b1-4)GlcNAc(b1-2)Man(a1-3)[Neu5Ac(a2-3)Gal(b1-4)GlcNAc(b1-2)Man(a1-6)]Man(b1-4)GlcNAc(b1-4)GlcNAc
# Summary of the method: as §1
# [8] = molecular target: Neu5Ac(a2-3)Gal(b1-4)GlcNAc(b1-2)[Neu5Ac(a2-3)Gal(b1-4)GlcNAc(b1-4)]Man(a1-3)[GlcNAc(b1-4)][Neu5Ac(a2-3)Gal(b1-4)GlcNAc(b1-4)Man(a1-6)]Man(b1-4)GlcNAc(b1-4)GlcNAc
# Summary of the method: as §1
# [9] = molecular target: Neu5Ac(a2-3)Gal(b1-4)GlcNAc(b1-2)[Neu5Ac(a2-3)Gal(b1-4)GlcNAc(b1-6)]Man(a1-6)[Neu5Ac(a2-3)Gal(b1-4)GlcNAc(b1-2)Man(a1-3)]Man(b1-4)GlcNAc(b1-4)GlcNAc
# Summary of the method: as §1
# [10] = molecular target: Neu5Ac(a2-3)Gal(b1-4)GlcNAc(b1-3)Gal(b1-4)GlcNAc(b1-3)GalNAc
# Summary of the method: as §1
# [11] = molecular target: Neu5Ac(a2-3)Gal(b1-4)[Fuc(a1-3)]GlcNAc(b1-3)Gal
# Summary of the method: as §1
# [12] = molecular target: Neu5Ac(a2-3)Gal(b1-4)[Fuc(a1-3)]GlcNAc(b1-6)[Neu5Ac(a2-3)Gal(b1-3)]GalNAc
# Summary of the method: as §1
# Neu5Ac(a2-3)GalNAc = molecular target: Neu5Ac(a2-3)GalNAc
# Summary of the method: as §1
# [13] = molecular target: Neu5Ac(a2-3)[GalNAc(b1-4)]Gal(b1-4)Glc
# Summary of the method: as §1
# [14] = molecular target: Neu5Ac(a2-6)Gal(b1-4)GlcNAc(b1-2)Man(a1-3)Man(b1-4)GlcNAc(b1-4)GlcNAc
# Summary of the method: as §1
# [15] = molecular target: Neu5Ac(a2-6)Gal(b1-4)GlcNAc(b1-2)Man(a1-3)[Neu5Ac(a2-6)Gal(b1-4)GlcNAc(b1-2)Man(a1-6)]Man(b1-4)GlcNAc(b1-4)[Fuc(a1-6)]GlcNAc
# Summary of the method: as §1
# [16] = molecular target: Neu5Ac(a2-6)Gal(b1-4)GlcNAc(b1-2)Man(a1-6)[GlcNAc(b1-2)Man(a1-3)]Man(b1-4)GlcNAc(b1-4)GlcNAc
# Summary of the method: as §1
# [17] = molecular target: Neu5Ac(a2-6)Gal(b1-4)GlcNAc(b1-2)Man(a1-6)[Man(a1-3)]Man(b1-4)GlcNAc(b1-4)GlcNAc
# Summary of the method: as §1
# [18] = molecular target: Neu5Ac(a2-6)Gal(b1-4)GlcNAc(b1-2)[Neu5Ac(a2-6)Gal(b1-4)GlcNAc(b1-4)]Man(a1-3)[GlcNAc(b1-4)][Neu5Ac(a2-6)Gal(b1-4)GlcNAc(b1-2)[Neu5Ac(a2-6)Gal(b1-4)GlcNAc(b1-6)]Man(a1-6)]Man(b1-4)GlcNAc(b1-4)GlcNAc
# Summary of the method: as §1
# [19] = molecular target: Neu5Ac(a2-6)Gal(b1-4)GlcNAc(b1-2)[Neu5Ac(a2-6)Gal(b1-4)GlcNAc(b1-6)]Man(a1-6)[Neu5Ac(a2-6)Gal(b1-4)GlcNAc(b1-2)Man(a1-3)][GlcNAc(b1-4)]Man(b1-4)GlcNAc(b1-4)GlcNAc
# Summary of the method: as §1
# [20] = molecular target: Neu5Ac(a2-6)Gal(b1-4)GlcNAc(b1-3)Gal(b1-4)GlcNAc(b1-3)Gal(b1-4)GlcNAc(b1-2)Man(a1-3)[Neu5Ac(a2-6)Gal(b1-4)GlcNAc(b1-3)Gal(b1-4)GlcNAc(b1-3)Gal(b1-4)GlcNAc(b1-2)Man(a1-6)]GalNAc
# Summary of the method: as §1
# Neu5Gc(a2-6)GalNAc = molecular target: Neu5Gc(a2-6)GalNAc
# Summary of the method: as §1
binder,measurement,setting,value
"Ovorubin (Pomacea canaliculata), J7I2T6 (protein) MFVATSLLLAIATLVVRASPHNYLIMDIEPPKSVSERDILNLLSPLQVKHSFRVTGSTRLLIVIRLDAQSYEKLDEITVPGKVEVIPAVNMADTMERCGVSWPRVELTDDNVTLFESESTLTDVTKEQLKAMLIGYGEHMSGLLQAHRFEYYQAAGATPHRHFVFVNSVPDEIEVFGREGVDIWGGPGEFVVKPQYVTRI",glycan array binding signal (z-score),Gal6S(b1-4)Glc6S,3.93
same,glycan array binding signal (z-score),[1],-0.618
same,glycan array binding signal (z-score),GalNAc(b1-4)GlcNAc6S,-0.066
same,glycan array binding signal (z-score),GlcA(b1-6)Gal,-0.181
same,glycan array binding signal (z-score),[2],-0.233
same,glycan array binding signal (z-score),[3],-0.39
same,glycan array binding signal (z-score),GlcNAc(b1-3)Man,-0.105
same,glycan array binding signal (z-score),[4],7.53
same,glycan array binding signal (z-score),Man(a1-2)Man(a1-3)Man,0.255
same,glycan array binding signal (z-score),[5],-0.9
same,glycan array binding signal (z-score),[6],-0.148
same,glycan array binding signal (z-score),[7],-0.45
same,glycan array binding signal (z-score),[8],-0.397
same,glycan array binding signal (z-score),[9],0.215
same,glycan array binding signal (z-score),[10],0.207
same,glycan array binding signal (z-score),[11],-1.06
same,glycan array binding signal (z-score),[12],-0.055
same,glycan array binding signal (z-score),Neu5Ac(a2-3)GalNAc,0.287
same,glycan array binding signal (z-score),[13],-0.336
same,glycan array binding signal (z-score),[14],0.036
same,glycan array binding signal (z-score),[15],-0.129
same,glycan array binding signal (z-score),[16],-0.738
same,glycan array binding signal (z-score),[17],-0.358
same,glycan array binding signal (z-score),[18],3.19
same,glycan array binding signal (z-score),[19],-0.646
same,glycan array binding signal (z-score),[20],3.06
same,glycan array binding signal (z-score),Neu5Gc(a2-6)GalNAc,0.691
